# Results: PubChem BioAssay AID2314 (National Center for Advancing Translational Sciences (NCATS), 2010)
# The whole screen tested about 300,000 compounds, of which about 37,000 (12%) were called active. Cut-off read from the data, not from the text of the source: active = max response mostly above about 13% (no sharp cut-off); inactive = mostly below about 14%. For the sample, actives were picked, then their nearest neighbours and some compounds at random.
# Assay: Cycloheximide Counterscreen for Small Molecule Inhibitors of Shiga Toxin; note: read at 38.3 µM for the half of the compounds with a filed dose; 0% is about no effect
# Conditions: cell reporter, cycloheximide protein synthesis inhibition counterscreen; hits give high values
row,SMILES,max response
1,CCN(CC)CCN1C(=O)C2C(C(=O)Nc3ccc(Br)cc3)C3C=CC2(O3)C1C(=O)NC1CCCCC1 (centres undefined),-5.6% (inactive)
2,OC(CNC1CCCC1)COc1ccc(F)cc1 (centres undefined),-1.08% (inactive)
3,COc1ccc(N=Nc2ccc(O)c(P(=O)(c3ccccc3)c3ccccc3)c2)cc1,-8.38% (inactive)
4,Cc1cccc(C(=O)N2CCC(c3nc4ccccc4s3)CC2)c1,-3.16% (inactive)
5,CCN(CC)c1ccc(C(=O)N/N=C(\C)c2cccc(OC)c2)cc1,-2.4% (inactive)
6,O=C(CN1CCN(c2ncc(C(F)(F)F)cc2Cl)CC1)Nc1ccc2c(c1)OCO2,2.27% (inactive)
7,O=C1CCN(Cc2ccc([N+](=O)[O-])cc2)CCN1[C@H](CO)Cc1ccccc1,-3.88% (inactive)
8,COc1ccccc1C(=O)Nc1nc2nc(-c3ccccc3)cc(=O)n2[nH]1,9.7% (inactive)
9,COc1ccc(OCC(O)CN(C)C(=O)C(C)Oc2ccccc2)cc1 (centres undefined),-1.78% (inactive)
10,COc1ccc(N2CCN(S(=O)(=O)c3ccc4c(c3)N(C(C)=O)CCO4)CC2)cc1,2.5% (inactive)
11,Cc1ccc2cc(/C=N/NC(=O)[C@@H]3CCCN3)c(Cl)nc2c1,12.2% (inactive)
12,O=C(O)CCCN1C(=O)C2C3c4ccccc4C(c4ccccc43)[C@@H]2C1=O (some centres undefined),-1.2% (inactive)
13,Cc1cccc(NC(=O)CCN2CC(C)CC(C)C2)c1 (centres undefined),-2.06% (inactive)
14,O=C(COC(=O)CCc1nc2ccccc2c(=O)[nH]1)Nc1ccc(N2CCOCC2)cc1,2.13% (inactive)
15,CC(=O)Cc1nsc(NC(=O)c2ccc(Cl)cc2Cl)n1,27.8% (inactive)
16,CCOc1ccc(NC(=O)Nc2cc(C)ccc2OC)cc1,25.4% (active)
17,Cn1c(=N)n(CC(O)c2ccccc2)c2ccccc21 (centres undefined),70.1% (active)
18,COc1ccc(NC(=O)C(C)N2c3cccc4cccc(c34)S2(=O)=O)c(OC)c1 (centres undefined),-5.29% (inactive)
19,CC(CN1CCCCC1)OC(=O)c1ccccc1Cl (centres undefined),22.1% (active)
20,COc1ccc(C2CC(c3cccs3)=Nc3ccccc3S2)cc1OC (centres undefined),30.8% (active)
21,C/C(CC(=O)Nc1ccc(Cl)cc1)=N\NC(=O)C(=O)NCCO,7.42% (inactive)
22,COc1ccc2[nH]c3nc(SCC(=O)NC4CC4)nnc3c2c1,-1.61% (inactive)
23,OCCCNc1nccc(-c2cc(Nc3cccc(Cl)c3)ncn2)n1,26.9% (active)
24,Cc1ccc(NC(=O)CN(C)C(=O)COC(=O)C(C)(C)Oc2ccc(Cl)cc2)cc1,-3.38% (inactive)
25,O=C(N/N=C/c1ccc([N+](=O)[O-])cc1)c1c[nH]c2ccccc12,26.3% (active)

row,SMILES,max response
1,Cc1ccc(NS(=O)(=O)c2ccc3c(c2)NC(=O)CO3)cc1,-9.63% (inactive)
2,O=C(N/N=C/c1c(O)n(C2CC2)c(=S)[nH]c1=O)c1ccccc1,38.1% (active)
3,O=C(Nc1ccc(Sc2ccc(Br)cc2)cc1)c1ccco1,35.2% (active)
4,COc1ccc(NC(=O)CCCN2C(=O)C(c3ccccc3)Oc3cccnc32)cc1 (centres undefined),21.3% (inactive)
5,CCOc1ccc(/C=N\NC(=O)c2c(C)nc3cc(C)ccn23)cc1,0.972% (inactive)
6,COc1ccccc1C1CCN(C(=S)Nc2ccc(Br)cc2)CC1,21.5% (active)
7,CSc1ccccc1OCc1cc(C(=O)N2C[C@H]3CC[C@H]2C3)no1,45.3% (active)
8,CS(=O)(=O)c1sc(C(=O)NC(=S)Nc2ccc(OC(F)(F)F)cc2)c2c1C=CCC2,1.1% (inactive)
9,COc1ccccc1OCC(=O)OCn1c(SC)nnc(C)c1=O,-1.41% (inactive)
10,COc1ccc2c(-c3ccccc3)cc(SCC(=O)N(C)C3CCS(=O)(=O)C3)nc2c1 (centres undefined),-1.72% (inactive)
11,CCN(CC)CCCNC(=O)c1c(O)c2cc(F)cc3c2n(c1=O)C(C)CC3 (centres undefined),-7.23% (inactive)
12,Cc1ccc(NC(=O)/C(=C\c2ccccc2)NC(=O)c2ccco2)cc1,0.86% (inactive)
13,Cc1sc2nc(SCCO)n(-c3ccccc3)c(=O)c2c1C,1.18% (inactive)
14,CCCCSCCCNC(=O)C1CCC(CNS(=O)(=O)c2ccc(NC(C)=O)cc2)CC1 (centres undefined),0.78% (inactive)
15,COC(=O)c1c(C)oc(C)c1S(=O)(=O)NCc1ccc(Cl)cc1,-1.57% (inactive)
16,COc1ccc(O)c(/C=N/N=C/c2cccc([N+](=O)[O-])c2)c1,-1.21% (inactive)
17,CCC(C(=O)NC1CCCC1)N(C(=O)Cn1nnc(-c2ccc(C)o2)n1)c1ccc(OC)c(OC)c1 (centres undefined),-5.67% (inactive)
18,CCOc1ccccc1NC(=O)NC1CCCCCCC1,10.6% (inactive)
19,COc1cc(OC)cc(-c2nnc(N(C)C(=O)c3ccncc3)s2)c1,-2.59% (inactive)
20,CC(C)(C)NC(=O)NC(=O)COC(=O)CCC1CCCCC1,-2.12% (inactive)
21,CC(=O)c1cc(C#N)c(N2CC(C)OC(C)C2)nc1C (centres undefined),-2.5% (inactive)
22,COc1ccc(N2CCN(C(=O)CCSCc3ccccc3F)CC2)cc1,7.14% (inactive)
23,Clc1ccccc1CSc1nnc(-c2ccco2)c(-c2ccco2)n1,8.29% (inactive)
24,CCOc1cc(N2CCOCC2)c(OCC)cc1NC(=O)c1cc(C)nc2ccccc12,-1.57% (inactive)
